Assay [1] deals with Albumin (Bos taurus) (UniProt P02769). Nature of the assay: bovine serum albumin binders on microarray, profiling panel, artefact control for SMM control protein annotation, biochemical, small-molecule microarray, Alexa647 label, 635/667 nm fluorescence (AID 1118).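 Further: score merges 667 nm emission intensity and signal-to-noise per printed compound spot.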 The conditions noted are these: BSA-A647 binding, fluorescence 635 nm, higher = more signal.
Assay [2] in a line: small-molecule microarray binders of probe aXIP, primary screen, biochemical, NeuroSMM set, 635/667 nm fluorescence (AID 1119).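 Further: probe is the protein aXip251-270 applied at 1 µg/mL to compound-printed slides; binding of probe to printed compounds measured as 667 nm fluorescence plus signal to noise.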 The following applies: higher = more signal, called active from +8 up or from −8 down.
Assay [3] in a line: small-molecule binders of probe aNOTCH3, primary screen, biochemical, small-molecule microarray, 635/667 nm fluorescence (AID 1120).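 Further: probe is a biotin-tagged antibody raised against NOTCH3 rather than NOTCH3 protein; score merges spot fluorescence near 667 nm with spot signal to noise.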 The conditions noted are these: higher = more signal.
The nature of assay [4]: small-molecule binders of probe aNOTCH2, primary screen, biochemical, small-molecule microarray, 635/667 nm fluorescence (AID 1121).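 Further: score merges feature fluorescence read at 667 nm with its signal to noise.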 The conditions noted are these: higher = more signal.
Assay [5] deals with Carbonic anhydrase 2 (Homo sapiens) (UniProt P00918). Nature of the assay: CAII small-molecule binders, profiling panel, biochemical, small-molecule microarray, Alexa647-labelled CAII (AID 1122). The following applies: CAII-A647 binding fluorescence, higher = more signal.
Assay [6] is described as follows: COS7 lysate on small-molecule microarray, probe aHis, 635 nm (AID 1123).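 Further: z-score combines 667nm fluorescence intensity with signal-to-noise per printed compound spot.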 The following applies: COS7 cell lysate, fluorescence, higher = more signal.
A short description of assay [7]: compound binding in COS7 lysate, probe aLAP1, primary screen, cell lysate, small-molecule microarray (AID 1124).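 Further: lysate comes from COS7 cells expressing LAP1 and is applied at 0.3 µg/mL; score merges spot fluorescence near 667 nm with signal-to-noise over triplicate slides.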 The following applies: probe aLAP1, fluorescence, higher = more signal.
Assay [8] deals with Sam68 (KHDRBS1). As to the kind of experiment: Sam68 small-molecule binders, primary screen, biochemical, small-molecule microarray, 635 nm fluorescence (AID 1125).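 Further: score merges 667 nm channel intensity with signal to noise over triplicate slides.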 The conditions noted are these: small-molecule microarray binding, higher = more signal.
Assay [9] relates to Chordin-like protein 2 (CHRDL2). As to the kind of experiment: CHRDL2 small-molecule binders, primary screen, biochemical, small-molecule microarray, 635 nm fluorescence (AID 1126).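 Further: printed compound slides probed with Chrdl2 protein at 4 µg/mL for 1 h at 4 C; score merges 667 nm emission intensity with signal to noise over three replicate slides.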 The following applies: small-molecule microarray binding, fluorescence 635 nm; higher = more signal.
The target in assay [10] is Concanavalin-A (Canavalia ensiformis) (UniProt P02866). As to the kind of experiment: ConA small-molecule binders, primary screen, artefact control for SMM control protein annotation, biochemical, small-molecule microarray, Alexa647 label, 635 nm (AID 1127).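 Further: z combines 667 nm emission intensity with signal-to-noise across three replicate slides.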 The conditions noted are these: ConA-A647 binding fluorescence, higher = more signal.
Chain of Concanavalin-A (Canavalia ensiformis) (P02866 whole entry, looked up): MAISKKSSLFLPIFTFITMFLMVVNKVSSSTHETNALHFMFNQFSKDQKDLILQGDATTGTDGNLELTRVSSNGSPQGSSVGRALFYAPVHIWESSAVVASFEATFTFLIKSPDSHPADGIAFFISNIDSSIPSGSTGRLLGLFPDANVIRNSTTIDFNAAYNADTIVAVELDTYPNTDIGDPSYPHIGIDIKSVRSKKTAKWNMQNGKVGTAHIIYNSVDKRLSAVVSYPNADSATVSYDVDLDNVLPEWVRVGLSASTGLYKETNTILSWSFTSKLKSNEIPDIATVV
Assay [11] in a line: anti-His antibody binders, primary screen, artefact control for SMM control protein annotation, biochemical, small-molecule microarray, 635 nm fluorescence (AID 1128).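 Further: score merges feature fluorescence with signal-to-noise for each printed compound spot.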 The following applies: anti-His Alexa647 antibody binding, higher = more signal.
For assay [12], the system named is Human papillomavirus type 1a E7 protein (residues 1-88). Nature of the assay: HPV1a E7 small-molecule binders, primary screen, biochemical, small-molecule microarray, residues 1-88, 635 nm (AID 1129). The following applies: small-molecule microarray binding, fluorescence 635 nm; higher = more signal.
The target in assay [13] is Focal adhesion kinase 1 (Homo sapiens) (UniProt Q05397). Nature of the assay: small-molecule microarray binders of FAK, primary screen, biochemical, 635/667 nm fluorescence, BSA, DTT (AID 1130).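 Further: composite of spot emission at 667 nm and signal to noise over triplicate slides.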 The conditions noted are these: PTK2 binding, 635 nm fluorescence, higher = more signal.
Chain of Focal adhesion kinase 1 (Homo sapiens) (Q05397 whole entry, looked up): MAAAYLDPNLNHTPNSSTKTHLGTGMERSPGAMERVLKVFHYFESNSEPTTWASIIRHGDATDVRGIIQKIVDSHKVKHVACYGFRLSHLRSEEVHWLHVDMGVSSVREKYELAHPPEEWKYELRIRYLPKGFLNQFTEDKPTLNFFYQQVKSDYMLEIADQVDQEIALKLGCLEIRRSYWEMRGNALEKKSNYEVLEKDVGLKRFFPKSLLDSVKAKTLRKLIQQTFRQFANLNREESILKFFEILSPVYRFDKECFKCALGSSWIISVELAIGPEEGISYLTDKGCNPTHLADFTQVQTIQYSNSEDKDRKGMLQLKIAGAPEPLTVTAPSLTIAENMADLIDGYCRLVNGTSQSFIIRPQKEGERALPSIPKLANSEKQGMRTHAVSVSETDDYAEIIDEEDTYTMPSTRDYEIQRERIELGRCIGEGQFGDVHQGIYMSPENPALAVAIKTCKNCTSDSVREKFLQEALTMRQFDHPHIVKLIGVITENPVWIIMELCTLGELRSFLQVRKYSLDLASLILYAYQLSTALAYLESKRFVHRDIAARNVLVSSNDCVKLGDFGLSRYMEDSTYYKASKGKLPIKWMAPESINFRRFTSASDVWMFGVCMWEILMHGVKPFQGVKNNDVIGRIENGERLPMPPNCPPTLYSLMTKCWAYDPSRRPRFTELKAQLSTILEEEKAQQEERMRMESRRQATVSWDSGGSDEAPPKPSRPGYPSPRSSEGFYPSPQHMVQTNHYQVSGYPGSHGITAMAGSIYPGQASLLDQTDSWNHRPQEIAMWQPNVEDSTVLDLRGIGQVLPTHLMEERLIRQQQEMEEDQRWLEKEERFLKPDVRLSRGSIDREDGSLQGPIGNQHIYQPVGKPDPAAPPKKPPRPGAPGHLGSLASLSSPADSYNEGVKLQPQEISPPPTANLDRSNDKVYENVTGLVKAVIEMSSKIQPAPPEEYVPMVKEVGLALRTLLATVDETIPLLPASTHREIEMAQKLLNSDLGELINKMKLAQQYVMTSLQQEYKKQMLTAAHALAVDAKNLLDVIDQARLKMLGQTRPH
For assay [14], the system named is Fibrinogen (Alexa647-labelled). Nature of the assay: fibrinogen binders on compound microarrays, profiling panel, artefact control for SMM control-protein annotation, biochemical, small-molecule microarray, 635/667 nm fluorescence (AID 1131).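 Further: z-score merges 667 nm fluorescence with per-spot signal-to-noise over triplicate slides.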 The following applies: fibrinogen-A647 binding fluorescence, higher = more signal.
Assay [15] has as its target Follistatin (Homo sapiens) (UniProt P19883). As to the kind of experiment: follistatin binders on small-molecule microarrays, primary screen, biochemical, small-molecule microarray, 635/667 nm fluorescence (AID 1132). The following applies: FST binding, 635 nm fluorescence, higher = more signal.
In assay [16] the target is Fibroblast growth factor 2 (Homo sapiens) (UniProt P09038). As to the kind of experiment: FGF2 binders on small-molecule microarrays, primary screen, biochemical, small-molecule microarray, 635/667 nm fluorescence (AID 1133). The conditions noted are these: small-molecule microarray binding, FGF2, fluorescence 635/667; higher = more signal.
Chain of Fibroblast growth factor 2 (Homo sapiens) (P09038 whole entry, looked up): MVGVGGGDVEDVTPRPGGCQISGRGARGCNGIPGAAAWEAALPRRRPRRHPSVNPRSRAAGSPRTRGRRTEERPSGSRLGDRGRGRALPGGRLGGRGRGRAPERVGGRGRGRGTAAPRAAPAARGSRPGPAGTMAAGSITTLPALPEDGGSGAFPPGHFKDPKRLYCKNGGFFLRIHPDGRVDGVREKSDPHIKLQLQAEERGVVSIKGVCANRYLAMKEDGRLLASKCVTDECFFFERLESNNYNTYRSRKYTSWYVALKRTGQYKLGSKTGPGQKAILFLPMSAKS
A short description of assay [17]: mitochondrial membrane potential change in A549 cells, profiling panel, cell-based, JC-1 fluorescence, basal, 24 h, 100 nL (AID 1138).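 Further: A549 lung adenocarcinoma cells under basal conditions with no added stimulus; test concentration not given here.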 The following applies: higher = more signal.
Assay [18] concerns Lefty1. Nature of the assay: Lefty1 binders on small-molecule microarrays, primary screen, biochemical, small-molecule microarray, 635/667 nm fluorescence (AID 1139). The conditions noted are these: small-molecule microarray binding, fluorescence 635/667; higher = more signal.
Assay [19] has as its system wheat germ agglutinin (Triticum aestivum), Alexa647-labelled. Nature of the assay: wheat germ agglutinin binders on compound microarrays, profiling panel, artefact control for SMM control-protein annotation, biochemical, small-molecule microarray, 635/667 nm fluorescence (AID 1140).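 Further: score merges 667 nm feature emission with signal to noise over triplicate slides.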 The following applies: WGA-A647 binding, 635 nm fluorescence, higher = more signal.
The target in assay [20] is Luciferin 4-monooxygenase (Photinus pyralis) (UniProt P08659). As to the kind of experiment: firefly luciferase enzyme inhibitors, primary screen, biochemical, luminescence, purified enzyme, 2006 set (AID 1141).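 Further: cell-free assay with purified firefly luciferase at 100 ng per well in PBS; test concentration not given here.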 The following applies: SteadyGlo luminescence, 30 min, higher = more signal, called active from +8 up or from −8 down.
Chain of Luciferin 4-monooxygenase (Photinus pyralis) (P08659 whole entry, looked up): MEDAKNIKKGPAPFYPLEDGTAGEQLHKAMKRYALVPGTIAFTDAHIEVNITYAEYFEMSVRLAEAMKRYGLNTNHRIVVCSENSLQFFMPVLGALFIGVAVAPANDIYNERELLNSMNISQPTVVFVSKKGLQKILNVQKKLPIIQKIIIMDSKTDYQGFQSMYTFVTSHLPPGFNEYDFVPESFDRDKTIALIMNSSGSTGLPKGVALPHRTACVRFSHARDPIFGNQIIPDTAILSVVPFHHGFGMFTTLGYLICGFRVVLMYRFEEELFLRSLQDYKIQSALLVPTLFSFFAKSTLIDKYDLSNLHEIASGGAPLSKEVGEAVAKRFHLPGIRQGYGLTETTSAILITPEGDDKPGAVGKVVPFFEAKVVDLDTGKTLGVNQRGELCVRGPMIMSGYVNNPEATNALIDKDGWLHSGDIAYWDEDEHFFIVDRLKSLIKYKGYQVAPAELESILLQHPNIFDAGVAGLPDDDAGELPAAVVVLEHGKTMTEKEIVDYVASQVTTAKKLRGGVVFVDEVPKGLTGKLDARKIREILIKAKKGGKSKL

The source made the active and inactive calls.

Chain of Follistatin (Homo sapiens) (P19883 whole entry, looked up): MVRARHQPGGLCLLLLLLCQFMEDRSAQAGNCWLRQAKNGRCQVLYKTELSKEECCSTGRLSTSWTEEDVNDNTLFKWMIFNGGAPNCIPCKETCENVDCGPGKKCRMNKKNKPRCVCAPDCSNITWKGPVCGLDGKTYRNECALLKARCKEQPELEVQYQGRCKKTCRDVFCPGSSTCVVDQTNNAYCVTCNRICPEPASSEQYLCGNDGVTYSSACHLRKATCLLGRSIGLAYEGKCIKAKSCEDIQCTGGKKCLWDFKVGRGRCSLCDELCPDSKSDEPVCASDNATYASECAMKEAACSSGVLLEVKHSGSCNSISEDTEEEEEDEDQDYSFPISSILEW
Chain of Albumin (Bos taurus) (P02769 whole entry, looked up): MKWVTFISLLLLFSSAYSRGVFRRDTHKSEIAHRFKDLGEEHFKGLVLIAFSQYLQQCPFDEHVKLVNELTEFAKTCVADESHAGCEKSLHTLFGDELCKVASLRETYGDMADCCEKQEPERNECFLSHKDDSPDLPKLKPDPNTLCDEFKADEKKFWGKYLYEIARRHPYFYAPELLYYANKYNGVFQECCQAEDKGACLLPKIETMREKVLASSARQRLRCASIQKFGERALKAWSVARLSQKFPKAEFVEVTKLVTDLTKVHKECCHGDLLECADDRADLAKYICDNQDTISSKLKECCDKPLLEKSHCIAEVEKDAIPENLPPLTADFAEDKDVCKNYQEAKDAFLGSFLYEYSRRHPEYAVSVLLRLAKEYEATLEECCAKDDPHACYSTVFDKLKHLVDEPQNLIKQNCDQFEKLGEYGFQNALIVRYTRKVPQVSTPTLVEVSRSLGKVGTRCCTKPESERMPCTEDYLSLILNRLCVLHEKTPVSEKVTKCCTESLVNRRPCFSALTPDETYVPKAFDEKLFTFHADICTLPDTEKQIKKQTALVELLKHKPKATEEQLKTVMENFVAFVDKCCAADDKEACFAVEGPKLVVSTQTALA

On to `CCN1C(=O)[C@H]2[C@H]3[C@H](O)[C@H](O)CC(=NO[C@@H]4O[C@H](CO)[C@@H](O)[C@H](O)[C@H]4O)[C@@H]3CC[C@H]2C1=O`, for which the composite z-score is -0.647 in [1]; -0.213 in assay [3]; -0.203 in [4]; -0.12 in [5]; -1.22 in assay [6]; -0.378 in assay [7]. Moreover, the composite z-score in [8] was -1.5; in assay [9], -0.229; in assay [10], -1.14; in assay [11], -0.0636; in assay [12], -1.45; in assay [13], -0.41. Further, the composite z-score in assay [14] is -2.56; in assay [15] it was 0.477; in [16] it was 0.0724; in assay [18] it was 0.232; in assay [19] it was 0.714. Moreover, the composite Z-score in assay [2] is 0.103 (inactive). Also, the z-score is 0.459 in [17] and -0.156 (inactive) in assay [20].

Regarding `O=C1CCCC=C1C(O)CCOCc1ccccc1` (stereo not given), the composite z-score in assay [1] was -0.492; in assay [3] it was -0.0072; in [4] it was -0.108; in assay [5], -0.0262; in assay [6], -0.202; in assay [7] it was -0.195. Also, the composite z-score is -0.887 in assay [8]; 0.309 in [9]; -0.299 in assay [10]; -0.467 in assay [11]; -0.406 in assay [12]; -0.0626 in assay [13]. Besides, the composite z-score in [14] is -1; in [15], 0.112; in assay [16], 0.102; in assay [18] it was 0.484; in assay [19], -0.123. In addition, the composite Z-score in assay [2] was -0.32 (inactive). The z-score was -0.758 in assay [17] and -0.0361 (inactive) in assay [20].

As for `COC(=O)[C@@]1(Cc2ccc(F)cc2)[C@H]2c3cc(C(=O)N(C)C)n(Cc4ccc(OC)c(OC)c4)c3C[C@H]2CN1C(=O)c1ccccc1`, the composite z-score was 0.378 in assay [1]; 0.194 in assay [3]; 0.265 in assay [4]; 0.866 in [5]; 0.383 in assay [6]; -0.253 in [7]. Moreover, the composite z-score in assay [8] is -0.309; in assay [9] it was 0.106; in assay [10], -0.189; in [11], 0.835; in assay [12] it was -0.267; in assay [13], 1.71. Also, the composite z-score in assay [14] is 0.661; in [15] it was -0.405; in assay [16] it was -0.346; in assay [18], -0.614; in assay [19] it was 0.63. Moreover, the composite Z-score in [2] was 0.206 (inactive). The z-score in assay [17] is 0.362; in [20], 1.22 (inactive).

For `N#Cc1ccc(NN2C(C(O)c3cc(C(F)(F)F)cc(C(F)(F)F)c3)C=CC3C(=O)N(c4ccccc4)C(=O)C32)cc1` (stereo not given), the composite z-score in assay [1] came out at 0.996; in assay [3], 0.425; in [4] it was 0.0388; in assay [5], 0.612; in assay [6], 2.82; in assay [7] it was 0.557. Moreover, the composite z-score in [8] was 1.33; in assay [9], -0.904; in assay [10] it was 1.19; in [11] it was 0.94; in assay [12] it was 1.17; in assay [13], 0.756. For the same compound, the composite z-score is 0.932 in [14]; 1.11 in assay [15]; -0.477 in [16]; 0.265 in [18]; 1.16 in [19]. Besides, the composite Z-score in assay [2] is 0.239 (inactive). Besides, the results for the z-score in assay [17] and in assay [20] were 0.277 and -0.514 (inactive), respectively.

For the compound `C[C@H]1Cc2c(-c3ccccc3)nc3c(c2CO1)CN(CCOc1ccccc1)CC3`, the composite z-score is 0.68 in assay [1]; 0.0667 in assay [3]; -0.112 in assay [4]; 0.352 in [5]; 0.71 in assay [6]; 0.292 in assay [7]. The composite z-score turned out to be 1.3 in [8]; 0.521 in [9]; 0.993 in assay [10]; 1.08 in assay [11]; 0.576 in [12]; 0.269 in assay [13]. Besides, the composite z-score was 0.728 in [14]; 1.09 in assay [15]; 1.08 in [16]; 1.11 in [18]; 0.253 in [19]. In addition, the composite Z-score in [2] is -0.2 (inactive). Besides, the z-score is 3.24 in assay [17] and -1.41 (inactive) in assay [20].

Values taken from PubChem BioAssay.
